# Bioassay records: PubChem BioAssay, several laboratories
# GluA2 TARP mod: modulators of GluA2-stargazin AMPA receptor complexes, primary screen, cell-based, membrane potential dye; Voltage-dependent calcium channel gamma-2 subunit (Mus musculus) + Glutamate receptor 2 …; hit rate 3.5% among 40,000; HEK293 GluA2+stargazin, membrane potential dye (FDSS), glutamate EC50; hits were called plate by plate, in both directions; calls only at 30 µM;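 active = any of four per-well response measures lying three or more SD from its plate-wide compound average, in either direction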
# GIRK2 activator: activators of NPY4-receptor-primed GIRK2 channels, summary, cell-based, HEK293, thallium flux; G protein-activated inward rectifier potassium channel 2 (Homo sapiens), P48051; HEK293 GIRK2/NPY4 cells, thallium flux fluorescence; activation (% efficacy), % for hits at 37.5 µM; 34,000 tested, under 10 active;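 active = primary screen hit, no activity in plain HEK293 cells, and in GIRK2-only cells above 5% efficacy rising with concentration; inactive = the rest, including fluorescent compounds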;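 note: efficacy is normalized control-subtracted fluorescence 15 s after thallium addition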
# Target sequence (P48051 whole entry, looked up): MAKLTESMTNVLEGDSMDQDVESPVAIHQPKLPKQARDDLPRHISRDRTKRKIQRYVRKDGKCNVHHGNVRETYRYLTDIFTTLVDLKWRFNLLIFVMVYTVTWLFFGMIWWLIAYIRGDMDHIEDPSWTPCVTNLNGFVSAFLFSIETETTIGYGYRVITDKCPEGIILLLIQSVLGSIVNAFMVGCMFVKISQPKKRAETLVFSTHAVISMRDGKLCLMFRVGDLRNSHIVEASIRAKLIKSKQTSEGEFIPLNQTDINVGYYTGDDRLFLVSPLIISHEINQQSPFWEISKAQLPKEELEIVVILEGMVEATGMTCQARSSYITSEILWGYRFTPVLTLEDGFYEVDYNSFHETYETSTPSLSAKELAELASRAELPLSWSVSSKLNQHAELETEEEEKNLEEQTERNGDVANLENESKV
# * marks the source's active call; other numbers are inactive results; i = inactive; x = not tested or not shown; + = active, no number. This excerpt belongs to a sample that is enriched for hits.
SMILES,GluA2 TARP mod,GIRK2 activator
Cc1cc(-c2nnc(NC(=O)c3ccc(SC(C)C)cc3)o2)nn1C,i,i
CCc1ccc(-n2nnnc2SC(C)C(=O)Nc2nnc(CC)s2)cc1 (configuration not stated),i,x
COc1ccc(-c2ccc(=O)n(CCNS(=O)(=O)c3cc(C)c(C)cc3C)n2)cc1,+,x
O=C(NCC1CCN(C(=O)COc2ccccc2)CC1)Nc1ccccc1F,i,i
Cc1ccc(C)c(Cn2c(=O)c3c(nc4n(CCCN(C)C)c(C)c(C)n34)n(C)c2=O)c1,i,i
COc1ccc2sc(N(CCN3CCOCC3)C(=O)c3ccc([N+](=O)[O-])o3)nc2c1,i,x
OC(COCC1CC2CCC1C2)CN1CCN(c2cccc(C(F)(F)F)c2)CC1 (configuration not stated),i,x
CC(C)N1CCc2c(sc(NC(=O)c3nc4ccccc4s3)c2-c2nc3ccccc3s2)C1,i,x
COc1ccc(S(=O)(=O)c2c(C)cc(C)n(CC(=O)Nc3cc(OC)ccc3OC)c2=O)cc1,i,i
COc1ccc(S(=O)(=O)CCC(=O)Nc2nc3ccc(Br)cc3s2)cc1,+,i
Cc1ccc(C2(C)NC(=O)NC2=O)cc1 (configuration not stated),i,x
COc1cn(CC(=O)NC2CCCCC2)c(CSc2ccccc2)cc1=O,+,x
Cc1ccc(-c2ccc(N3CCN(C(=O)Cc4cccs4)CC3)nn2)cc1,i,i
O=C(NCc1ccsc1)c1cccc(C(F)(F)F)c1,+,i
Cc1ccc(S(=O)(=O)c2c(C)nn(C(C)(C)C)c2OC(=O)c2ccccc2C)cc1,i,x
COc1ccc(NC(=O)Cn2cc(-c3ccccc3)c(N3CCOCC3)n2)c(OC)c1,i,i
Cc1ccc(S(=O)(=O)N2CCC(C(=O)Nc3ccc(-c4nc5ccccc5[nH]4)cc3)CC2)cc1,i,i
N#Cc1ccc(NC(=O)CSc2ncc(S(=O)(=O)c3cccs3)c(N)n2)cc1,+,i
COc1cc(CSc2c(CC(C)C)cnc3c2c(=O)n(C)c(=O)n3C)cc(OC)c1,+,x
COc1ccc(S(=O)(=O)N(C)CCCC(=O)O)cc1N(C)S(=O)(=O)c1ccccc1,i,x
COc1ccc(-c2noc(CSc3nc4ccsc4c(=O)n3Cc3ccccc3)n2)cc1OC,i,i
Cc1cccc(Nc2ccc(N3CCN(C(=O)c4c(F)cccc4F)CC3)nn2)n1,x,i
Cc1ccc(-n2ncc3c(=O)n(CC(=O)N4CCc5ccccc54)cnc32)c(C)c1,+,x
O=C(NCc1cccs1)NCC(O)c1ccc(C(F)(F)F)cc1 (configuration not stated),i,x
COc1ccc(OC)c(-c2csc(NC(=O)c3ccc(SC(C)C)cc3)n2)c1,i,i
SMILES,GluA2 TARP mod,GIRK2 activator
COc1ccc(OC)c2sc(N(CCN3CCOCC3)C(=O)CCc3ccccc3)nc12,i,x
CC(C)C(=O)N1CCCc2ccc(NC(=O)C(=O)NCCc3ccccc3)cc21,i,i
CC(C)(C)n1ncc2c(=O)n(NC(=O)/C=C/c3ccccc3)cnc21,+,i
COc1ccc(S(=O)(=O)NCCOc2ccc(-c3ccc(F)cc3)nn2)cc1,i,i
O=S(=O)(NCCOc1ccc(-c2ccc(F)cc2)nn1)c1ccc(Br)cc1,+,i
COc1ccc(OC)c(-c2ccc(=O)n(Cc3cccc4ccccc34)n2)c1,+,i
Cc1ccccc1C(=O)N1CCC2(CC1)CC(=O)c1ccccc1O2,+,x
COCCn1nc(-c2ccc(Cl)cc2)ccc1=O,i,i
COc1ccc(-n2nc3c(c2NC(=O)C(=O)N2CCCC2)CSC3)cc1,+,i
CCOc1ccc(S(=O)(=O)NCCn2nc(-c3ccc(OC)cc3)ccc2=O)c(OCC)c1,i,x
CCOc1ccccc1NC(=O)C(=O)NCC1CCN(c2ncccn2)CC1,i,i
COc1ccc(CCNC(=O)CC2CCCCN2S(=O)(=O)c2ccccc2)cc1 (configuration not stated),i,x
CCCCN(C(=O)c1cc2c(=O)n(C)c(=O)n(C)c2s1)c1ccccc1,+,i
COc1ccc(-c2nnc(NC(=O)c3ccn(C)n3)o2)cc1OC,i,i
COc1ccc(OCC(=O)NCCc2ccc(OC)c(OC)c2)cc1,i,i
Cc1ccc2nc3c(cc(C(=O)NCC(=O)OC(C)C)n3Cc3ccccc3)c(=O)n2c1,i,i
COCCCNC(=O)C(=O)Nc1ccc([N+](=O)[O-])cc1,+,x
COc1ccc(S(=O)(=O)NCC2CCN(C3CCCC3)CC2)cc1OC,i,i
O=C(CCS(=O)(=O)c1ccc(Cl)cc1)Nc1nnc(-c2ccc3c(c2)OCCO3)o1,x,i
